Source: PubChem BioAssay
This is one part of a sample in which hits are shown more often than they occur.
RE007 growth inh – less growth of the S. pombe RE007 Vpr strain; S. pombe RE007 Vpr strain, BacTiter-Glo ATP luminescence, 24 h; Potency, µM (highest dose often 92.2 µM), without a hit: at the highest dose activity change, negative = less growth, most hits filed as inhibitors; hit rate 0.21% among 360,000; AID 651644; active = well fitted falling curve with a large enough effect; inconclusive = small, poorly fitted or top-dose-only effect; inactive = no such curve, though single readings can be large or run the other way; note: potency is the fitted concentration of half-maximal effect; % is set by controls: 0 for no effect and ±100 for the full control effect; nearly all actives have a fitted effect of over 50% in size
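Fission yeast strain RE007, carrying one chromosomally integrated HIV-1 vpr copy, was seeded at OD 0.01 in PMG+AL medium with 23 nL pinned compound. After 24 h at 30 °C and 99% humidity, viability was read by BacTiter-Glo luminescence.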
CHX counter – counter-screen hit for Shiga toxin inhibitors, cycloheximide; max response, %; hit rate 12% among 300,000; AID 2314; cell reporter, cycloheximide protein synthesis inhibition counterscreen; in the data active = max response mostly above about 13%, no sharp cut-off; inactive = mostly below about 14%; note: read at 38.3 µM for the half of the compounds with a filed dose; 0% is about no effect
FBPA Giardia inh – inhibitors of Giardia lamblia fructose-1,6-bisphosphate aldolase. hit rate 0.71% among 290,000. A8B2U2. Potency, µM (series often up to 59.6 µM), for the others: at the highest dose activity, negative = inhibition, actives largely listed as inhibitors. purified Giardia FBPA; note: potency is the fitted concentration of half-maximal effect; % is set by controls: 0 for no effect and ±100 for the full control effect; nearly all actives have a fitted effect of over 55% in size
Target sequence (A8B2U2 whole entry, looked up): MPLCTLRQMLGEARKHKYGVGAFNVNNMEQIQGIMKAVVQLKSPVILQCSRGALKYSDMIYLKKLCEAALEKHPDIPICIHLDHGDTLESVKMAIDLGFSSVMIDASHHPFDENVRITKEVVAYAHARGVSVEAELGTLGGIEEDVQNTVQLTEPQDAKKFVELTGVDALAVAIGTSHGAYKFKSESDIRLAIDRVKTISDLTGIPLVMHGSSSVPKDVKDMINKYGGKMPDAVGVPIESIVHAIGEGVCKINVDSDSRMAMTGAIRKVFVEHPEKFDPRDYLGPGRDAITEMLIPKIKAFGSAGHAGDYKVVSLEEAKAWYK
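Giardia FBPA (40 nM reagent) was preincubated 10 min at RT with compound (up to 57.5 uM final), then substrate plus GAPDH/TPI/NAD/arsenate coupling system with diaphorase/resazurin was added; resorufin fluorescence (525/598 nm) was read after 20 min.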
LmPK inh – inhibitors of Leishmania mexicana pyruvate kinase; AID 1721; hit rate 0.37% among 290,000; purified LmPK, Kinase-Glo ATP luminescence, 1 h; Potency, µM (doses to about 57.5 µM), for the others: at the top dose activity change, negative = inhibition, hits mostly inhibitors; note: potency is the fitted concentration of half-maximal effect; % is set by controls: 0 for no effect and ±100 for the full control effect
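Screened at intermediate enzyme activity to detect both inhibitors and activators: LmPK at 0.1 nM, with a 0.5 nM enzyme column as activation reference. PEP 0.5 mM, ADP 0.1 mM; ATP detected by luminescence after 1 h.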
Shiga inhibitor – inhibitors of Shiga toxin in Vero cells. hit rate 9.2% among 290,000. inhibition, % at 38.7 µM. Vero cells, Shiga toxin protein synthesis inhibition reporter. AID 2315; in the data active = inhibition mostly above about 28%, no sharp cut-off; inactive = mostly below about 43%; note: 0% is about no effect
TbPYK inhibitor – T. brucei pyruvate kinase inhibition. Q57TT1. hit rate 0.12% among 410,000. Potency, µM (titrated, usually from 76.8 µM), for inactives: at the highest dose activity, negative = inhibition, usual class: inhibitors. TbPYK enzyme, Kinase-Glo Plus ATP luminescence, 45 min; note: potency is the fitted concentration of half-maximal effect; % is set by controls: 0 for no effect and ±100 for the full control effect; nearly all actives have a fitted effect of over 50% in size
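Glycolytic pyruvate kinase of T. brucei was incubated with substrate, test compound and 130 uM ADP for 45 minutes at room temperature. Luminescent Kinase-Glo Plus signal was measured after 10 minutes.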
* hit, by the source's call; i = inactive; ? = inconclusive; . = not tested or not shown; [ ] = another dose, or the depositor's remark. Unless noted, calls come from the whole dose curve; as a rule, active = well fitted curve in the direction sought with a large enough effect; inconclusive = small, poorly fitted or top-dose-only effect, or another doubt; inactive = no such curve, though single readings can be large; an effect the other way counts as inactive or inconclusive.

SMILES	RE007 growth inh	CHX counter	FBPA Giardia inh	LmPK inh	Shiga inhibitor	TbPYK inhibitor
COc1cccc(C(=O)COc2ccc(NC(=O)c3ccccc3)cc2)c1	4%	16*	2%	0%	37	3%
O=C(CNS(=O)(=O)c1ccc(Br)s1)Nc1ccc2c(c1)OCCO2	-14%	32*	-3%	2%	39	3%
CCNc1ncc2nc(-c3ccc(F)cc3)c(=O)n(Cc3ccc(F)cc3)c2n1	.	.	-10%	.	.	.
Cc1ccc(-c2cc(NC(=O)c3ccccc3[N+](=O)[O-])n[nH]2)cc1	-4%	13*	5%	0%	68*	-3%
O=C(Nc1cccc(F)c1)Nc1ccccn1	-3%	49*	-5%	-6%	61*	-15%
Cc1cc(C(=O)Nc2sc3c(c2C#N)CCCC3)no1	-17%	37*	-3%	-8%	52*	-14%
O=C(O)c1ccc(NC(=O)c2cccc(NC(=O)c3cccs3)c2)cc1	-5%	-3	-4%	-6%	16	0%
COc1cc(OC)c(NC(=O)c2nn(C)c3c2COc2ccccc2-3)cc1Cl	.	.	.	.	.	0%
COc1ccc(CNc2ncnc3ccc(-c4c(C)noc4C)cc23)c(OC)c1	.	.	4%	.	.	.
O=C(N/N=C/c1cccnc1)C1CCCCC1	-16%	23	-1%	7%	-3	1%
CN(CC(=O)Nc1ccc2c(c1)OCCO2)S(=O)(=O)c1ccc(Br)s1	13%	25*	-6%	-3%	3	-15%
COc1cc2c(cc1OC)n(CC(=O)c1ccc(F)cc1)c(=O)n1nc(CCn3nc(C)cc3C)nc21	.	.	.	.	.	-2%
COc1ccc(-n2c(=O)c(CCc3ccccc3)nc3cnc(N4CCNCC4)nc32)cc1	.	.	-8%	.	.	0%
COC(=O)CSc1nnc(-c2cnccn2)n1C	10%	-6	16%	1%	2	-13%
O=C(c1cccs1)N(CCN1CCCCC1)CC1CCCN(C2CCCC2)C1 (stereo not given)	6%	36*	0%	5%	53*	-2%
O=c1cc(-c2ccccc2)nc(SCc2nc(-c3cccc(C(F)(F)F)c3)no2)[nH]1	.	.	.	.	.	1%[15.4 µM]
CSc1cccc(Nc2cc(C(=O)NCCCN(C)c3ccccc3)c3ccccc3n2)c1	.	.	.	.	.	7%
O=C1c2ccccc2C(Nc2ccccc2)N1c1ccc(Cl)cn1 (stereo not given)	1%	71*	-11%	4%	169*	-4%
Cc1nc(-c2ccc(Cl)cc2)sc1C(=O)NNC(=O)C(C)C	-18%	8	3%	-2%	-10	-10%
O=C(NCc1ccccn1)Nc1ccc2c(c1)OCO2	32%	57*	-9%	0%	101*	0%
CN(CC(=O)N1CCCCCC1)S(=O)(=O)c1ccccc1	-5%	34*	0%	-7%	69*	-3%
COc1ccccc1N1CCN(c2ncnc3c2cnn3C)CC1	.	.	.	.	.	-4%
O=C(NCc1cccs1)c1ccccc1F	-9%	12*	6%	-3%	12	8%
N#Cc1c(NC(=O)c2cc(C3CC3)on2)sc2c1CCC2	-7%	1	1%	0%	-3	-10%
COC(=O)Cn1c(=O)c2cccn2c2ccc(F)cc21	.	.	.	.	.	-1%
SMILES	RE007 growth inh	CHX counter	FBPA Giardia inh	LmPK inh	Shiga inhibitor	TbPYK inhibitor
Cc1ccc(-c2nnc(CCC(=O)NCC3C4CC5CC(C4)CC3C5)o2)s1 (stereo not given)	-20%	52*	4%	4%	103*	-1%
CCc1cnc2c(c1SCC(=O)NCc1ccccc1)c(=O)n(C)c(=O)n2C	.	.	.	.	.	2%
Cc1ccc(-c2nc3ccccc3nc2-c2ccccc2)cc1	5%	11	4%	2%	-5	0%
Cc1cc(C(=O)Nc2sc3c(c2C#N)CCC3)no1	-21%	26*	-4%	1%	38*	2%
Cc1cccc(NC(=O)c2ccc(N(Cc3ccccc3)S(C)(=O)=O)cc2)c1	.	.	.	.	.	-25%
O=C(NC1CCCCCC1)C1c2ccccc2C(=O)N1Cc1ccccc1Cl (stereo not given)	.	.	.	.	.	-1%
COc1ccccc1N1CCN(S(=O)(=O)CCNC(=O)C(c2ccccc2)c2ccccc2)CC1	.	.	.	.	.	-9%
Cc1cc(OCC(=O)Nc2ccc3c(c2)OCCO3)cc(C)c1Cl	-25%	-3	-10%	8%	33	-1%
COc1cc(C(=O)/C=C/c2cccnc2)ccc1O	-8%	16*	.	-7%	27	-7%
CC(NC(=O)Cc1ccc(NC(=O)N2CCSc3ncccc32)cc1)c1ccccc1 (stereo not given)	.	.	.	.	.	-10%[15.4 µM]
CCSc1nnc(NC(=O)/C=C/c2ccco2)s1	-3%	30*	0%	10%	117*	-1%
CCCCOc1ccc(S(=O)(=O)Nc2ccc(-c3ccc(N4CCCCC4)nn3)cc2)cc1	.	.	.	.	.	-1%
CCOC(=O)c1ccc(NC(=O)CC2SCCNC2=O)cc1 (stereo not given)	6%	38*	1%	-2%	96*	-7%
COCCN(CC1CCCN(C2Cc3ccccc3C2)C1)C(=O)c1cccs1 (stereo not given)	-15%	27*	-5%	4%	29*	-2%
CCN1CCN(c2ccc(NC(C)=O)cc2Cl)CC1	-6%	1	3%	1%	7	-16%
Cc1nc(Nc2ccc(Cl)cc2Cl)sc1C(=O)Nc1ccccc1	-11%	-1	-11%	0%	-7	3%
O=C(NNC1OC(CO)C(O)C(O)C1O)c1cccnc1 (stereo not given)	0%	19*	-8%	-3%	50*	5%
Cc1nc(-c2ccccc2)sc1C(=O)/C=C/c1ccc(Cl)cc1	5%	-1	3%	3%	-16	2%
Cc1cccc(C(=O)Nc2cccc(Br)c2)c1[N+](=O)[O-]	0%	9.3*	-14%	0%	7	2%
COc1ccc(/C=C2\OC(=S)N(C)C2=O)cc1	-4%	11*	-4%	4%	23	-2%
Cc1ccc(O)cc1 (tested in a mixture with another compound)	.	.	.	.	.	1%
O=C(CCCc1ccc(-c2ccccc2F)cc1)Nc1ccc(O)cc1	.	.	-5%	.	.	.
O=C(CSc1nc2c(sc3ccccc32)c(=O)n1-c1ccccc1)NCc1ccco1	10%	30*	0%	1%	44	-13%
COc1ccc(C(=O)N2CCc3ccc(NC(=O)c4ccccn4)cc3C2)cc1F	-3%	42*	0%	-5%	56*	-5%
COc1cc(/C=N/NC(=O)c2ccccn2)ccc1OC(=O)c1ccccc1Br	-6%	43*	3%	-1%	71*	-4%
CC(C)Cc1cc(C(=O)Nc2sc3c(c2C#N)CCC3)no1	-8%	0	0%	9%	-9	-14%
